In PubChem BioAssay:
Where “and” joins values, the source holds several entries; their conditions need not be identical. Identical values can stand only once. Some structures have more than one record in an assay (separate samples or runs), and their calls can disagree. Calls of active or inactive are those of the source.

Assays:
[1] = optical density shifts of acrAB sulA E. coli – strain DRC41, OD650, 48 h, E. coli filamentation inducer project, primary screen (AID 1152); conditions: higher = more signal, called active from +8 up or from −8 down;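 note: E. coli MC1000 strain DRC41 lacking acrAB efflux pump and sulA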
[2] = probe aLefty1 binding on compound microarray – biochemical, small-molecule microarray, 635/667 nm fluorescence, primary screen (AID 1153); conditions: higher = more signal;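 note: score merges spot fluorescence with signal-to-noise ratio from the scanned slide images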
[3] = plasmodial surface anion channel blockers, osmotic lysis – cell-based, P. falciparum Indochina, OD700, 1 h, primary screen (AID 1154); conditions: P. falciparum Indochina infected RBC osmotic lysis, higher = more signal, called active from +8 up or from −8 down
[4] = plasmodial surface anion channel blockers, osmotic lysis – cell-based, P. falciparum Indochina, OD700, 2 h, primary screen (AID 1155);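 note: lysis reports solute entry through the parasite surface anion channel PSAC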; conditions: P. falciparum Indochina infected erythrocytes, higher = more signal, called active from +8 up or from −8 down
[5] = changes in parasitized red cell lysis, either direction – P. falciparum Indochina, OD700, 3 h, PSAC antagonist project, primary screen (AID 1156); conditions: P. falciparum-infected erythrocytes, osmotic lysis, higher = more signal, called active from +8 up or from −8 down
[6] = plasmodial surface anion channel blockers, osmotic lysis – cell-based, P. falciparum Indochina, OD700, 18 h, primary screen (AID 1157); conditions: P. falciparum Indochina infected erythrocytes, osmotic lysis OD700, 18 h; higher = more signal, called active from +8 up or from −8 down
[7] = S6 kinase pathway phospho-S6 level changes – cell-based, A549, cytoblot, luminescence, serum-stimulated, primary screen (AID 1158); conditions: 5 h, higher = more signal;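 note: serum-stimulated A549 lung adenocarcinoma cells; signal is phosphorylated S6 detected by cytoblot immunostaining with HRP secondary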
[8] = biological target: NADPH oxidase 2 (Homo sapiens) (UniProt P04839); experiment: compounds shifting NOX2 Amplex Red fluorescence – cell-based, HEK293-NOX2, PMA-stimulated, NOX inhibitor project, primary screen (AID 1159); conditions: 45 min, higher = more signal, called active from +8 up or from −8 down; note: test concentration not given here
[9] = biological target: NADPH oxidase 4 (Homo sapiens) (UniProt Q9NPH5); experiment: compounds shifting NOX4 Amplex Red fluorescence – cell-based, HEK293-NOX4, tetracycline-induced, NOX inhibitor project, primary screen (AID 1160); conditions: HEK293-NOX4, Amplex Red H2O2 fluorescence, 45 min; higher = more signal, called active from +8 up or from −8 down
[10] = biological target: NADPH oxidase 5 (Homo sapiens) (UniProt Q96PH1); experiment: compounds shifting NOX5 Amplex Red fluorescence – cell-based, HEK293-NOX5, NOX inhibitor project, primary screen (AID 1161); conditions: HEK293-NOX5, ionomycin, 45 min, higher = more signal
[11] = compound effects on lung adenocarcinoma cell viability – A549, calcein-AM fluorescence, 48 h, basal, profiling panel (AID 1162); conditions: higher = more signal; note: test concentration not given here
[12] = compound effects on differentiated 3T3-L1 adipocyte viability – cell-based, 3T3-L1 adipocytes, calcein-AM fluorescence, 48 h, basal, profiling panel (AID 1163); conditions: 3T3-L1 adipocytes viability, higher = more signal; note: test concentration not given here
[13] = compound effects on hepatocellular carcinoma cell viability – HepG2, calcein-AM fluorescence, 48 h, basal, profiling panel (AID 1164); conditions: higher = more signal; note: test concentration not given here
[14] = compound effects on multiple myeloma cell viability – MM1S, calcein-AM fluorescence, 48 h, basal, profiling panel (AID 1165); conditions: higher = more signal; note: test concentration not given here
[15] = calcein-AM signal in unstimulated myeloma cells – cell-based, calcein-AM fluorescence, 48 h, PK04 Diversity Set, profiling panel (AID 1166); conditions: RPMI8226 myeloma viability, higher = more signal;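 note: cells grown under basal conditions without added stimulus; test concentration not given here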
[16] = JC-1 mitochondrial signal, unstimulated HepG2 cells – cell-based, JC-1 fluorescence, 24 h, 100 nL compound, profiling panel (AID 1167); conditions: HepG2 mitochondrial potential, higher = more signal; note: test concentration not given here
[17] = JC-1 mitochondrial signal, unstimulated adipocytes – cell-based, JC-1 fluorescence, 3T3-L1 adipocytes, 24 h, 100 nL compound, profiling panel (AID 1168); conditions: JC-1 mitochondrial fluorescence, higher = more signal, called active from +8 up or from −8 down; note: test concentration not given here
[18] = JC-1 mitochondrial signal, unstimulated myeloma cells – cell-based, JC-1 fluorescence, RPMI8226, 24 h, 100 nL compound, profiling panel (AID 1169); conditions: JC-1 mitochondrial potential fluorescence, higher = more signal; note: test concentration not given here
[19] = JC-1 mitochondrial signal, unstimulated MM1S myeloma – cell-based, JC-1 fluorescence, 24 h, 100 nL compound, profiling panel (AID 1170); conditions: MM1S mitochondrial potential, higher = more signal; note: test concentration not given here
[20] = resazurin metabolic signal in A549 cells – cell-based, resazurin fluorescence, 24 h, PK04 Diversity Set, profiling panel (AID 1171); conditions: A549 viability, higher = more signal, called active from +8 up or from −8 down; note: test concentration not given here

Chain of NADPH oxidase 2 (Homo sapiens) (P04839 whole entry, looked up): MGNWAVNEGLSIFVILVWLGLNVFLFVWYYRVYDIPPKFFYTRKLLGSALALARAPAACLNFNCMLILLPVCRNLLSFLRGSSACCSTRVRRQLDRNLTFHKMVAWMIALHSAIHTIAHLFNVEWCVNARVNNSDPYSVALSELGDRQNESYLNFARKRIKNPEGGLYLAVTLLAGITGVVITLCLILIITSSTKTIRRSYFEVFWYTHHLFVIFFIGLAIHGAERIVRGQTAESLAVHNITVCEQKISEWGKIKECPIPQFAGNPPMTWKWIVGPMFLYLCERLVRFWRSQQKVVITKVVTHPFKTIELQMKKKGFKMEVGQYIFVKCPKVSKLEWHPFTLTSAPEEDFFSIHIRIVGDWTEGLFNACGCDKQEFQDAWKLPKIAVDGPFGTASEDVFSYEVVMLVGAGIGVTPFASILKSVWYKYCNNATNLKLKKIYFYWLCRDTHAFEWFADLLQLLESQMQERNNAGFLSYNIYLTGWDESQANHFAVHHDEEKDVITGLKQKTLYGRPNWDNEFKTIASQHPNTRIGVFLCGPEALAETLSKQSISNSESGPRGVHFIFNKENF
Chain of NADPH oxidase 4 (Homo sapiens) (Q9NPH5 whole entry, looked up): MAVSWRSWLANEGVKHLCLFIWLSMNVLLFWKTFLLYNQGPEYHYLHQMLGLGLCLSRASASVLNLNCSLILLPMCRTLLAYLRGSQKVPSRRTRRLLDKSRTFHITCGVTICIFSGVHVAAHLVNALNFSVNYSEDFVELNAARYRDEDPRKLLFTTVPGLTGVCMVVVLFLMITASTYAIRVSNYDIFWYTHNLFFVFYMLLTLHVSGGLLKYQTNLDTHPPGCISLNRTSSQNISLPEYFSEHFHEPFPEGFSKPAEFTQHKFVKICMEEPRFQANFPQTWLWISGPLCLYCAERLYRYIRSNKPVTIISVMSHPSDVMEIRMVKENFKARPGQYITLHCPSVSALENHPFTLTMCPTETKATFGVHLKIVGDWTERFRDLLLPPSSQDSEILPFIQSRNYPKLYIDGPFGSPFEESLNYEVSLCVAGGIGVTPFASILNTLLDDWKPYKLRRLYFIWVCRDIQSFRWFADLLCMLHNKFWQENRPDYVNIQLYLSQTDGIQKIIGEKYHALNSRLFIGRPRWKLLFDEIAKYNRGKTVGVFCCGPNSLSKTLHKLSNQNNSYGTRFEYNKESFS
Chain of NADPH oxidase 5 (Homo sapiens) (Q96PH1 whole entry, looked up): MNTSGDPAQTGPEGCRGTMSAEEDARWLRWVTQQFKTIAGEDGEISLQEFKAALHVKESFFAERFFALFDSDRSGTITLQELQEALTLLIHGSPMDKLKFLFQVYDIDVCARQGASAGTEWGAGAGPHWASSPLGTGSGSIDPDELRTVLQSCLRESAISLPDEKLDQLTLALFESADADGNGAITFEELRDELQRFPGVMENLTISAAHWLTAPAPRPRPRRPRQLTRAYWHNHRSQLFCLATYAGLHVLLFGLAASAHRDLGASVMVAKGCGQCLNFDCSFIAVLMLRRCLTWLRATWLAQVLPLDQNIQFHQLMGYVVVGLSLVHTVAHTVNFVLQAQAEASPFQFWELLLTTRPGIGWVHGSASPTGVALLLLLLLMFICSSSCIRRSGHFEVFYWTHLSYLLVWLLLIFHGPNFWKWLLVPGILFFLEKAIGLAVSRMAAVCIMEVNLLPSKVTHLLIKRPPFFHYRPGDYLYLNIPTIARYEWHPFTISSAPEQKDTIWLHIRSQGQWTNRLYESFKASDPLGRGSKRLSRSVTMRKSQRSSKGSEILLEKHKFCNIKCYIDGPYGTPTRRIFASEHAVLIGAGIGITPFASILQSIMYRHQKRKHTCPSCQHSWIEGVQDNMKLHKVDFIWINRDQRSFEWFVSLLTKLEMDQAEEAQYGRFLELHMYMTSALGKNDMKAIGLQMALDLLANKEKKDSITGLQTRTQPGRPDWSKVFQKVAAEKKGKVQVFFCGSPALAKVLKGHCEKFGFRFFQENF

Row | SMILES | z-score [1] | composite z-score [2] | z-score [3] | z-score [4] | z-score [5] | z-score [6] | z-score [7] | z-score [8] | z-score [9] | z-score [10] | z-score [11] | z-score [12] | z-score [13] | z-score [14] | z-score [15] | z-score [16] | z-score [17] | z-score [18] | z-score [19] | z-score [20]
1 | C=CCN(C(=O)C(c1cccs1)N(C(=O)/C=C\C(=O)O)c1ccc(CCO)cc1)c1ccc(OC)cc1 (stereo not given) | 2.16 (inactive) and 0.76 (inactive) | -0.0186 and -0.229 | 1.73 (inactive) and -1.02 (inactive) | 0.0371 (inactive) and -0.3 (inactive) | -0.0439 (inactive) and 0.347 (inactive) | 0.454 (inactive) and -0.0131 (inactive) | 0.749 and 0.862 | -0.147 (inactive) and -0.268 (inactive) | -0.649 (inactive) and -1.34 (inactive) | 0.137 and -0.261 | -0.256 and 1.54 | 0.015 and -0.199 | 1.35 and 0.76 | 1 and -0.0823 | 1.2 and -0.0106 | 0.417 and 0.583 | 0.249 (inactive) and 1.26 (inactive) | 0.201 and 0.0752 | -1.07 and 1.18 | 0.307 (inactive) and 0.0568 (inactive)
2 | C=CCN(Cc1ccccc1)C(=O)C(c1cccs1)N(C(=O)/C=C\C(=O)O)c1ccc(CCO)cc1 (stereo not given) | 0.906 (inactive) and 0.383 (inactive) | -0.0449 and -0.314 | 0.149 (inactive) and -0.674 (inactive) | -0.36 (inactive) and 0.526 (inactive) | 0.0823 (inactive) and -0.0781 (inactive) | 0.283 (inactive) and 0.306 (inactive) | 1.84 and 0.284 | -0.228 (inactive) and -0.269 (inactive) | -0.353 (inactive) and -0.512 (inactive) | -0.0714 and -0.0433 | -0.636 and -0.0917 | 0.0605 and -0.16 | 0.391 and 0.373 | 1.49 and 1.81 | 0.586 and 0.894 | 1.26 and 0.706 | 0.645 (inactive) and 1.1 (inactive) | 0.648 and 0.272 | -1.19 and -0.751 | -0.29 (inactive) and -0.14 (inactive)
3 | CC(CO)N1C(=O)[C@@H]2C3C(=O)OCCC=C[C@H]3OC23C=CCN(CCN2CCOCC2)C(=O)[C@@H]13 (stereo not given in full) | -0.671 (inactive) and -0.55 (inactive) | -0.181 and 0.476 | 0.0695 (inactive) and 6.53 (inactive) | 0.573 (inactive) and 1.15 (inactive) | 0.727 (inactive) and 0.906 (inactive) | 0.138 (inactive) and 0.21 (inactive) | -0.38 and -0.0957 | 1.08 (inactive) and 1 (inactive) | 0.376 (inactive) and 0.0486 (inactive) | 1.25 and 2.04 | -0.438 and -0.439 | -0.465 and 0.0431 | -1.36 and -0.421 | 0.19 and 0.248 | -0.174 and -0.382 | -0.41 and -1.09 | -0.189 (inactive) and -0.818 (inactive) | -0.00565 and 0.13 | -0.137 and -0.0991 | -0.298 (inactive) and 0.141 (inactive)
4 | CCOC(=O)C[C@H]1[C@H](OC(=O)c2ccccc2-c2ccccc2)[C@@H](NC(=O)c2ccccc2)c2cc(OCCCO)ccc2N1C(=O)c1ccc2ccccc2n1 | 0.869 (inactive) and -0.664 (inactive) | 0.126 and 0.341 | 5.24 (inactive) and 2.8 (inactive) | 0.709 (inactive) and 0.295 (inactive) | 0.195 (inactive) and -0.416 (inactive) | 0.353 (inactive) and 0.188 (inactive) | 0.649 and -0.172 | -0.556 (inactive) and -1.18 (inactive) | 0.848 (inactive) and 0.921 (inactive) | 2.2 and 0.732 | 0.916 and -0.393 | 0.804 and -0.0181 | 0.694 and 1.01 | 0.175 and -1.55 | -0.749 and -0.483 | 0.733 and 1.5 | 0.408 (inactive) and 0.209 (inactive) | -1.08 and 0.127 | -0.627 and 0.14 | 0.65 (inactive) and 0.579 (inactive)
5 | CC(C)C(=O)N[C@@H]1CCCN1C(=O)C=Cc1ccccc1 | 0.214 (inactive) | -0.101 | -0.272 (inactive) | 0.274 (inactive) | -0.77 (inactive) | -0.241 (inactive) | -0.685 | -0.457 (inactive) | 0.53 (inactive) | 0.434 | 0.516 | 0.709 | 0.546 | 0.391 | -0.463 | -0.201 | -0.481 (inactive) | 0.119 | 0.304 | -0.123 (inactive)
6 | CCOC(=O)c1ccc(NC(=O)O[C@H]2[C@H](OC(=O)Nc3ccccc3)[C@@H](OC(=O)Nc3ccccc3)[C@@H](OC)O[C@@H]2CO)cc1 | -1.16 (inactive) and -0.655 (inactive) | 0.507 and 0.394 | 5.55 (inactive) and 14.7 (active) | 1.05 (inactive) and 2.32 (inactive) | 0.199 (inactive) and 1.28 (inactive) | 0.764 (inactive) and 0.888 (inactive) | 0.139 and 0.0102 | 0.0131 (inactive) and -4.33 (inactive) | -0.578 (inactive) and -1.01 (inactive) | -0.851 and -1.69 | -1 and -2.09 | 1.79 and 1.14 | -1.92 and -2.54 | -1.83 and -2.21 | -1.56 and -2.49 | -1.05 and -0.323 | 2.13 (inactive) and 0.661 (inactive) | -0.464 and -0.37 | -0.447 and -0.575 | -3.35 (inactive) and -3.84 (inactive)
7 | C=CCN(CCCC)C(=O)C(c1cccs1)N(CCOCCO)C(=O)/C=C\C(=O)O (stereo not given) | 1.59 (inactive) and 1.84 (inactive) | -0.275 and -0.127 | -0.0592 (inactive) and -0.28 (inactive) | -0.832 (inactive) and -0.75 (inactive) | -0.114 (inactive) and 0.0221 (inactive) | -1.22 (inactive) and -1.27 (inactive) | 1.05 and 1.65 | 0.0943 (inactive) and 0.209 (inactive) | -0.73 (inactive) and -0.71 (inactive) | 0.465 and -0.0314 | 1.12 and 0.149 | 0.185 and -0.242 | 0.914 and 0.824 | 1.04 and 1.56 | 1.05 and -0.0726 | 0.644 and 1.03 | 0.713 (inactive) and 0.0219 (inactive) | 0.835 and 0.00316 | -1.11 and -0.822 | -0.557 (inactive) and -0.469 (inactive)
